# Laboratory results: PubChem BioAssay (Tox21)
# Inconclusive results are not listed. Where a call stands in place of a potency, no number is given. The source made the active and inactive calls. Unless noted, the call rests on the fitted dose curve; in most records, active means well fitted curve in the direction sought with a large enough effect in the repeat runs; inconclusive means weak or mixed curves; inactive means no such curve, though single readings can be large; an effect the other way counts as inactive or inconclusive.
# Tests used:
# [1] = qHTS assay to identify small molecule antagonists of the estrogen receptor alpha (ER-alpha) signaling pathway using the BG1 cell line in the presence of 0.1 nM 17-beta-estradiol - cell viability counter screen (AID 1259241); further: nearly all actives have a fitted effect of over 40% in size; further: potency means the concentration at half of the fitted maximal effect
# Procedure, shortened: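 CellTiter-Fluor read (30 min, 37C) on ER-alpha/ERE-luc VM7Luc4E2 cells; 22 hr compound treatment; agonist 0.1 nM E2 final; same-well multiplex.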
# [2] = qHTS assay to identify small molecule antagonists of the androgen receptor (AR) signaling pathway using the MDA cell line in the presence of 0.5 nM R1881 - cell viability counter screen (AID 1259242); further: nearly all actives have a fitted effect of over 45% in size; further: potency means the concentration at half of the fitted maximal effect
# Procedure, shortened: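 qHTS format. MDA-kb2 (MMTV-luc, AR/GR responsive) + cpd + 0.5 nM R1881 final, 16 hr 37C/0% CO2 → CellTiter-Fluor 30 min → fluorescence intensity.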
# [3] = target: Estrogen receptor (Homo sapiens) (UniProt P03372); assay: qHTS assay to identify small molecule antagonists of the estrogen receptor alpha (ER-alpha) signaling pathway using the BG1 cell line in the presence of 0.1 nM 17-beta-estradiol (AID 1259244); further: nearly all actives have a fitted effect of over 50% in size; further: potency means the concentration at half of the fitted maximal effect
# Chain of Estrogen receptor (Homo sapiens) (P03372 whole entry, looked up): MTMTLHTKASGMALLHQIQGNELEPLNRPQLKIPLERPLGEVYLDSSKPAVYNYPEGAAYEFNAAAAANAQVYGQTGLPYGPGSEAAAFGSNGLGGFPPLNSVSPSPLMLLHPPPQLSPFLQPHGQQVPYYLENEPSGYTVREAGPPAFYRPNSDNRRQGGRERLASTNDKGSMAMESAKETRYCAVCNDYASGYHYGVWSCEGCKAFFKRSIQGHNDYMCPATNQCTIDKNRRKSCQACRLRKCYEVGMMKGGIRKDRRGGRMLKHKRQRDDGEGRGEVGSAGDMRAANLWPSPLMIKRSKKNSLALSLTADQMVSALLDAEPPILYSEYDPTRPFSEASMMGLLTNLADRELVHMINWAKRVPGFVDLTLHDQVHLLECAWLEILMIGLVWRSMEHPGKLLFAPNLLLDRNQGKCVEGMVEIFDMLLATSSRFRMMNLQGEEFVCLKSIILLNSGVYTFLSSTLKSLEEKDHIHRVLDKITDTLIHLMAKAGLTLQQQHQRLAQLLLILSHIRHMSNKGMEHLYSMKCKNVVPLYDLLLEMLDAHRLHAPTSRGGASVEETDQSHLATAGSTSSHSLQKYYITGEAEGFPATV
# Procedure, shortened: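 Reporter is a stably transfected luciferase under four estrogen responsive elements in VM7Luc4E2 cells expressing native full-length ER-alpha; inhibition of 0.1 nM (final) 17beta-estradiol-driven signal over 22 h is read by luminescence.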
# [4] = qHTS assay to identify small molecule phospholipidosis (PLD) inducers (AID 1259344; active means well fitted curve in the direction sought with a large enough effect; an effect the other way counts as inactive or inconclusive)
# Procedure, shortened: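 After 4 h attachment on collagen I, HepG2 cells were dosed with compound alongside LipidTOX Red, kept 24 h at 37 C, fixed, and imaged for lamellar phospholipid pits.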
# [5] = qHTS assay to identify small molecule HDAC inhibitors (AID 1259364);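 further: wild-type HCT-116 cells with endogenous class I/II HDAC activity; top concentration of the series differs between compounds; nearly all actives have a fitted effect of over 45% in size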
# Procedure, shortened: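 Quantitative high-throughput format: overnight-seeded HCT-116 cells got compounds for 2 hr at 37C; HDAC-Glo I/II reagent added, 30 min RT, luminescence measured.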
# [6] = qHTS assay to identify small molecule HDAC inhibitors - cell viability counter screen (AID 1259365); further: series mostly up to about 92 µM; nearly all actives have a fitted effect of over 50% in size
# Procedure, shortened: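 To flag cytotoxic hits, 1,500 wild-type HCT-116 cells per well, plated the day before, receive test compounds for 2hr at 37 C before CellTiter-Glo reagent and a luminescence read.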
# [7] = qHTS assay to identify small molecule agonists of the sonic hedgehog signaling (Shh) pathway - cell viability counter screen (AID 1259366); further: nearly all actives have a fitted effect of over 50% in size
# Procedure, shortened: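 Fluorescence from CellTiter-Fluor reports live cells in this counter screen. NIH/3T3-derived Gli1-Luc reporter cells receive test compounds for 24hr at 37C; reagent goes in at 23hr.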
# [8] = qHTS assay to identify small molecule antagonists of the sonic hedgehog signaling (Shh) pathway - cell viability counter screen (AID 1259367); further: nearly all actives have a fitted effect of over 55% in size
# Procedure, shortened: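 Conditioned medium drove Shh signaling in 3T3 Gli1-Luc cells exposed to compounds at 37C and 5% CO2. Viability was determined from CellTiter-Fluor fluorescence, with reagent incubated 1 hr after 23 hr of treatment.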
# [9] = qHTS assay to identify small molecule agonists of the sonic hedgehog signaling (Shh) pathway (AID 1259368; calls by dose curve;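 further: NIH/3T3-derived 3T3Gli1-Luc cells carrying a stable Gli1-driven firefly luciferase reporter; series mostly up to about 92 µM; nearly all actives have a fitted effect of over 15% in size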)
# Procedure, shortened: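 Quantitative high-throughput format using a Gli1-driven firefly luciferase reporter line derived from NIH/3T3 cells. After a 24 hr compound treatment at 37 C and 5% CO2, luminescence reported Gli1 response element activity.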
# [10] = qHTS assay to identify small molecule antagonists of the sonic hedgehog signaling (Shh) pathway (AID 1259369; calls by dose curve; further: nearly all actives have a fitted effect of over 45% in size; further: potency means the concentration at half of the fitted maximal effect)
# Procedure, shortened: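 Stable Gli1-Luc reporter NIH/3T3 clone; quantitative HTS in stimulated mode with conditioned medium. Luminescence measured after 24hr compound treatment at 37 C.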
# [11] = target: Estrogen receptor beta (Homo sapiens) (UniProt Q92731); assay: qHTS assay to identify small molecule agonists of the estrogen receptor beta (ER-beta) signaling pathway (AID 1259377; active means well fitted activation curve with a large enough effect in the signal ratio in the repeat runs, not every such curve was filed as active; the % refers to the signal ratio)
# Chain of Estrogen receptor beta (Homo sapiens) (Q92731 whole entry, looked up): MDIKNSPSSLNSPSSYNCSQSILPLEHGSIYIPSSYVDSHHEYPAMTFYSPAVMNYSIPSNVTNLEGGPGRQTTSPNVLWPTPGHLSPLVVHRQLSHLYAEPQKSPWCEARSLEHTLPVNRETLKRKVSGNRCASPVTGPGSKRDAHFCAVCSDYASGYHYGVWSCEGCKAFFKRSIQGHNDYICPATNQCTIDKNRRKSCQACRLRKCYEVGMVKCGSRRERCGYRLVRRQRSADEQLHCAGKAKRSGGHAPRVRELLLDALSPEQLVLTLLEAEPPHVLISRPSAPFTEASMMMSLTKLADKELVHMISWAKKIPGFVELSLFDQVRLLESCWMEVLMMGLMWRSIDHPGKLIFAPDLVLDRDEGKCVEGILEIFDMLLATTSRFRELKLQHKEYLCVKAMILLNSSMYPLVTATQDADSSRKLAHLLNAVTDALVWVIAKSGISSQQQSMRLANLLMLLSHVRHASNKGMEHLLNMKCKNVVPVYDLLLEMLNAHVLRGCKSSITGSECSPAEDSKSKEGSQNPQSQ
# Procedure, shortened: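 Screening used GripTite ER-beta-UAS-bla cells held in 2% charcoal-stripped FBS medium. After overnight (16 hr) compound incubation at 37C, beta-lactamase activity was detected with a FRET substrate by fluorescence.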
# [12] = qHTS assay to identify small molecule agonists of the androgen receptor (AR) signaling pathway in the presence of an antagonist - cell viability counter screen (AID 1259379); further: nearly all actives have a fitted effect of over 25% in size; further: potency means the concentration at half of the fitted maximal effect
# Procedure, shortened: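 Nilutamide-containing (3.0uM final) MDA-kb2 cultures, 3,000 cells/well, were treated with compounds across 15 concentrations. After 16 hr at 37C with no CO2, cell viability was determined by CellTiter-Fluor fluorescence in the luciferase assay wells.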
# [13] = qHTS assay to identify small molecule agonists of the estrogen receptor beta (ER-beta) signaling pathway - cell viability counter screen (AID 1259380); further: nearly all actives have a fitted effect of over 30% in size; further: potency means the concentration at half of the fitted maximal effect
# Procedure, shortened: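 Steps: plate ER-beta-UAS-bla HEK293T cells, rest 6 hr; add compounds in DMSO; incubate 16 hr at 37C, 5% CO2; add FRET substrate 2 hr; add CellTiter-Glo, wait 30 min at room temperature; read luminescence.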
# [14] = qHTS assay to identify small molecule antagonists of the estrogen receptor beta (ER-beta) signaling pathway - cell viability counter screen (AID 1259382); further: series mostly up to about 92 µM; nearly all actives have a fitted effect of over 55% in size
# Procedure, shortened: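 Viability is scored by CellTiter-Glo luminescence (30 min, room temperature) in ER-beta-UAS-bla HEK293T wells already read for reporter fluorescence. Compound exposure lasts 16 hr at 37C alongside 1nM 17-beta-estradiol in charcoal-stripped serum medium.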
# [15] = target: Estrogen receptor (Homo sapiens) (UniProt P03372); assay: qHTS assay to identify small molecule agonists of the estrogen receptor alpha (ER-alpha) signaling pathway in the presence of an antagonist (AID 1259383; calls by dose curve; further: top concentration of the series differs between compounds; nearly all actives have a fitted effect of over 15% in size)
# Procedure, shortened: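 Readout was ERE-driven luciferase luminescence in VM7Luc4E2 cells, which express full-length ER-alpha endogenously. Compounds were tested at 15 concentrations for 22hr alongside 10.0nM ICI-182,780 (final concentration).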
# [16] = qHTS assay to identify small molecule agonists or antagonists of the thyroid stimulating hormone receptor (TSHR) signaling pathway - wild type cell line counter screen (AID 1259384; calls by dose curve)
# Procedure, shortened: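 Wild-type HEK293 cells were plated 18 h at 37 C/5% CO2, pin-dosed with compound plus Ro20-1724 medium, held 30 min at room temperature, then given cAMP-d2 and anti-cAMP-cryptate; fluorescence was read after 1 h. Fifteen concentrations, triplicate.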
# [17] = target: Thyrotropin receptor (Homo sapiens) (UniProt P16473); assay: qHTS assay to identify small molecule antagonists of the thyroid stimulating hormone receptor (TSHR) signaling pathway (AID 1259385; calls by dose curve; further: nearly all actives have a fitted effect of over 20% in size)
# Chain of Thyrotropin receptor (Homo sapiens) (P16473 whole entry, looked up): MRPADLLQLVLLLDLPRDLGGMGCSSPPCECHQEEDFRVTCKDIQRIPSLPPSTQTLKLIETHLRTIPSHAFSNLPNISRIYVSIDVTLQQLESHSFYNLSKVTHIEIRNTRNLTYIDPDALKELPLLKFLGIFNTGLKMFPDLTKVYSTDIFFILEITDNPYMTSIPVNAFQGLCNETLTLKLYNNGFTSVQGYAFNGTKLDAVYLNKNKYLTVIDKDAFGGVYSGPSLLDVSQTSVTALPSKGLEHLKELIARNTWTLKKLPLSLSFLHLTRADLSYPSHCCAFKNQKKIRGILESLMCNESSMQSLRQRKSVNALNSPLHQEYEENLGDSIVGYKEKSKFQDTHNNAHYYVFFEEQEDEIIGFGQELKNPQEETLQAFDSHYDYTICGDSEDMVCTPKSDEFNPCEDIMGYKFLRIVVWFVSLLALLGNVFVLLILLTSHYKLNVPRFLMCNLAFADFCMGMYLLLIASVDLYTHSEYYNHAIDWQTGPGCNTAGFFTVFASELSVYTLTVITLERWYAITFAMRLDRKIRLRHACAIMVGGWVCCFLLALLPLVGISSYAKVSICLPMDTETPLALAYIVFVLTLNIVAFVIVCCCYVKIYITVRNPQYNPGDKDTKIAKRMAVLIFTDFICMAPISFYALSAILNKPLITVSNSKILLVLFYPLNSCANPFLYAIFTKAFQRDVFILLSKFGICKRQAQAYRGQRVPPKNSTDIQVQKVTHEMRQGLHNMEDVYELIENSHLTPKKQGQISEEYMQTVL
# Procedure, shortened: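 TSHR-HEK293 cells were plated and held 18 h at 37C/5% CO2, then given compound plus Ro20-1724 and stimulated with TSH at 1.5 ng/mL final. After 30 min at room temperature, cAMP was detected with cAMP-d2/anti-cAMP-cryptate (1 h) by fluorescence.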
# [18] = target: Estrogen receptor beta (Homo sapiens) (UniProt Q92731); assay: qHTS assay to identify small molecule antagonists of the estrogen receptor beta (ER-beta) signaling pathway (AID 1259378; active means well fitted inhibition curve with a large enough effect in the signal ratio in the repeat runs, not every such curve was filed as active; the % refers to the signal ratio; further: potency means the concentration at half of the fitted maximal effect)
# Procedure, shortened: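 ER-beta-UAS-bla HEK293T (GripTite) cells in 2% charcoal-stripped FBS medium were preincubated 6 hr at 37C, dosed with compound, then stimulated with 1 nM E2 (final) for 16 hr; beta-lactamase reporter read by B/G FRET fluorescence after 2 hr substrate loading.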
Compound,Potency [1],Potency [2],Potency [3],Potency [4],Potency [5],Potency [6],Potency [7],Potency [8],Potency [9],Potency [10],Potency [11],Potency [12],Potency [13],Potency [14],Potency [15],outcome [16],Potency [17],Potency [18]
CCCCCCC[N+](CC)(CC)CCCCc1ccc(Cl)cc1,26.6 µM (active),6.68 µM (active),11.9 µM (active),inactive,inactive,inactive,inactive,inactive,inactive,0.168 µM (active),inactive,5.96 µM (active),9.44 µM (active),inactive,inactive,inactive,inactive,
CC(C)(C)C(=O)OCOC(=O)[C@@H]1N2C(=O)[C@@H](NC(=O)[C@H](N)c3ccccc3)[C@H]2SC1(C)C,inactive,inactive,inactive,inactive,inactive,inactive,inactive,,inactive,inactive,inactive,inactive,inactive,inactive,inactive,inactive,inactive,inactive
Cc1ccc(-n2nc(C(C)(C)C)cc2NC(=O)Nc2ccc(OCCN3CCOCC3)c3ccccc23)cc1,inactive,inactive,inactive,inactive,inactive,inactive,inactive,inactive,inactive,inactive,inactive,inactive,7.5 µM (active),inactive,inactive,,inactive,26.6 µM (active)
